Out of some 390,000 compounds screened, about 17,000 (4.4%) were called active. Not shown: some 8% with an inconclusive outcome. This excerpt belongs to a sample that is enriched for actives. Unmarked numbers belong to inactive results. Calls come from the whole dose curve; as a rule, active = well fitted inhibition curve with a large enough effect; inconclusive = small, poorly fitted or top-dose-only effect; inactive = no such curve, though single readings can be large or run the other way.
What follows are compounds tested against Lysine-specific demethylase 4A (Homo sapiens) (UniProt O75164) (assay: qHTS Assay for Inhibitors of JMJD2A-Tudor Domain). Settings: AlphaScreen JMJD2A-Tudor / H3K4me3 peptide binding; series mostly up to 114 µM; activity change, negative = inhibition: at the top concentration.
Sequence of Lysine-specific demethylase 4A (Homo sapiens) (O75164 whole entry, looked up, the tested form may be a part): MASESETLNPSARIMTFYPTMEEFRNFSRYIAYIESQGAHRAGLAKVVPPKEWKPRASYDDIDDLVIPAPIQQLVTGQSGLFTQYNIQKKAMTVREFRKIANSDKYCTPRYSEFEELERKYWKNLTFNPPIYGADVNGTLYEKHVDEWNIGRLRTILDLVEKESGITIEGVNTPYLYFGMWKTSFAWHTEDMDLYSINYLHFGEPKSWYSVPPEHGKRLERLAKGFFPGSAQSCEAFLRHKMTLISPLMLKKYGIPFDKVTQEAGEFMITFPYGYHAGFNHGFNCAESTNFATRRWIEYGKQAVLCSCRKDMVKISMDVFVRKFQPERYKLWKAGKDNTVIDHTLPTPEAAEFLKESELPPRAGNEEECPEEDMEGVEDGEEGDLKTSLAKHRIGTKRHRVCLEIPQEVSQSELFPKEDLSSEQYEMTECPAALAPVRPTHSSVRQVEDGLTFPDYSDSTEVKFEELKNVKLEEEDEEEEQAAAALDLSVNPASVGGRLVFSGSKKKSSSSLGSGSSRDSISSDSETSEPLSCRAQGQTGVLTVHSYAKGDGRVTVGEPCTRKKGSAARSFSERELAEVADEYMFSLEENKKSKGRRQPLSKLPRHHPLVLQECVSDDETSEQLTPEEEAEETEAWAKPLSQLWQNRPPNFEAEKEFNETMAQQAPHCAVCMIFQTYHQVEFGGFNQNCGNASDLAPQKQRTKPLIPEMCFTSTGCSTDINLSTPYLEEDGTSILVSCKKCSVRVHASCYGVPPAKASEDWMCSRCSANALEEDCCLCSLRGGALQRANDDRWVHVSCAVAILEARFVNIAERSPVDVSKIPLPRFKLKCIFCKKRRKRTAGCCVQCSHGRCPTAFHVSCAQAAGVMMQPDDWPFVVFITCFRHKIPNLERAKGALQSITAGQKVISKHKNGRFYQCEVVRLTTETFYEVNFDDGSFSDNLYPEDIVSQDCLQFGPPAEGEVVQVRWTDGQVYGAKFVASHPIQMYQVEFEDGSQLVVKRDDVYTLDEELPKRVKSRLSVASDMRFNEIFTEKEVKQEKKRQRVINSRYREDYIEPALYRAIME
% is set by controls: 0 for no effect and ±100 for the full control effect; potency is the fitted concentration of half-maximal effect.
Note: nearly all actives have a fitted effect of over 50% in size.

SMILES | activity change, negative = inhibition [%] | Potency
COc1ccc(NS(=O)(=O)c2cc(NC(=O)/C=C/c3cc(OC)c(OC)c(OC)c3)ccc2N2CCCCC2)cc1 | -34.4 | –
CCCSc1ncc(Cl)c(C(=O)Nc2sc3c(c2C(=O)NCCOC)CCCC3)n1 | -20.1 | –
CC1=C(C)CC2C(=O)N(c3cccc4ccccc34)C(=O)C2C1 (stereo not drawn) | – | 56.2 µM (active)
CCc1ccc(CN(Cc2ccco2)C(=O)c2ccccc2Cl)cc1 | -2.2 | –
CN(C)S(=O)(=O)N1CCN(c2ccc([N+](=O)[O-])cc2)CC1 | -14.7 | –
COc1ccc(-n2c(C)cc(C(=O)COC(=O)c3cc(OC)c(OC)cc3NC(=O)c3cccs3)c2C)cc1 | -16.8 | –
O=C(NC(c1ccco1)c1cc(Cl)c2cccnc2c1O)c1ccccc1 (stereo not drawn) | -23.4 | –
Cc1ccc(C(=O)Nc2ccc3[nH]c(=O)c(=O)[nH]c3c2)cc1 | -2.05 | –
Cc1ccc2oc3c(c(=O)c2c1)C(c1ccc([N+](=O)[O-])cc1)N(CCCN1CCOCC1)C3=O (stereo not drawn) | -12.9 | –
C[N+]1(CCNC(=O)/C=N/O)CCCCC1 | – | 50.1 µM (active)
COc1ccc(CN2CCNC(=O)C2CC(=O)N(C)Cc2ccccn2)cc1OC (stereo not drawn) | – | 14.1 µM (active)
Cc1ccc(-n2c(C)cc(/C=C(\C#N)C(=O)NCC3CCCO3)c2C)cc1 (stereo not drawn) | – | 50.1 µM (active)
COc1ccc(CNC(=O)CS(=O)Cc2nc(-c3cccc(C)c3)oc2C)cc1 (stereo not drawn) | -14.5 | –
Cc1cc(C)c2c(-c3ccc(F)cc3)c(C#N)c(=O)n(C)c2n1 | -9.54 | –
COc1cc(C#Cc2ccc3cc(CCCO)oc(=O)c3c2)cc(OC)c1 | -33.8 | –
S=C(NCCc1ccccc1)NCc1ccccc1Cl | -6.57 | –
Cc1ccc(S(=O)(=O)N(CC(=O)Nc2ccc(Cl)cc2Cl)c2ccccc2C)cc1 | -1.12 | –
COc1ccc(CCNC(=O)C(=O)NCC(c2ccco2)S(=O)(=O)c2cccs2)cc1OC (stereo not drawn) | -2.6 | –
Cc1ccc(-c2nnc(SCc3ccccc3C)o2)cc1 | 150 | –
Cc1cc(C)c(NC(=O)CSc2nc3nccnc3c(=O)n2CCc2c[nH]c3ccccc23)c(C)c1 | -1.32 | –
O=C(CCS(=O)(=O)c1ccc2c(c1)NC(=O)CO2)Nc1cccc(C(F)(F)F)c1 | -2.96 | –

SMILES | activity change, negative = inhibition [%] | Potency
CCCCn1c(=S)[nH]c2cc(S(=O)(=O)N3CCCCC3)ccc21 | -17.6 | –
CSc1ccc(C2C(C(=O)Nc3ccccc3)=C(C)Nc3nc4ccccc4n32)cc1 (stereo not drawn) | -12.3 | –
COC(=O)C1(C)NC(c2ccc(F)cc2)C2C(=O)N(c3ccccc3)C(=O)C21 (stereo not drawn) | 1.31 | –
Nc1ncc(S(=O)(=O)Nc2ccc(OC(F)(F)F)cc2)cn1 | 2.58 | –
Cc1cc(C(=O)COC(=O)C2CC2)c(C)n1-c1ccc(F)cc1 | -25.6 | –
O=C(NC(=S)Nc1cc(C(F)(F)F)ccc1N1CCOCC1)c1ccc(-c2cccc(Cl)c2)o1 | -15.9 | –
Cc1cccc(NC(=O)c2cccc(S(=O)(=O)N3CCCC3)c2)n1 | 2.07 | –
Cc1ccc(Cn2c(CCCNC(=O)C3CCCCC3)nc3ccccc32)cc1 | -22.5 | –
COc1ccc(-c2cc(=O)oc3cc(OCC(=O)N[C@@H](Cc4c[nH]c5ccccc45)C(=O)O)ccc23)cc1 | -31.3 | –
CCC(=O)N1CCc2cc(CNS(=O)(=O)c3ccc(Br)s3)ccc21 | -0.649 | –
Cn1c(CC2Sc3ccccc3NC2=O)nnc1SCC(=O)c1ccc(Cl)cc1 (stereo not drawn) | – | 25.1 µM (active)
CCOC(=O)c1cnc(SCC(=O)NCc2ccco2)nc1N | -19.4 | –
CCOc1ccccc1C(=O)NCc1ccc2c(c1)CCN2C(=O)c1ccc(F)cc1 | -6.33 | –
CCCSc1ncccc1C(=O)O | -11 | –
COc1ccc(Br)cc1CNC(=O)c1cc(=O)[nH]c2ccc(S(=O)(=O)N3CCCC3)cc12 | -9.79 | –
Oc1c(C(c2ccc(F)cc2)N2CCN(Cc3ccccc3)CC2)sc2nc(-c3ccco3)nn12 (stereo not drawn) | -35.1 | –
S=c1[nH]nc(-c2ccc(Cl)cc2)n1CC1CCCO1 (stereo not drawn) | – | 8.91 µM (active)
COC(=O)C1=C(C)N(C(C)c2ccccc2)C(=O)/C1=C\c1ccco1 (stereo not drawn) | – | 25.1 µM (active)
COc1ccc(-c2nc(CN3CCC(C(=O)NCCN(CC(C)C)CC(C)C)CC3)c(C)o2)cc1OC | -9.76 | –
Cn1c(Nc2ccccc2)cc(=O)n(C)c1=O | -13.4 | –
CCCC(=O)N1c2ccc(-c3csc(N)n3)cc2CC1C (stereo not drawn) | -22.4 | –

SMILES | activity change, negative = inhibition [%] | Potency
O=C(NNC(=O)c1cccnc1)Nc1ccccc1 | -1.69 | –
COc1ccccc1NC(=O)CN1C(=O)c2ccccc2Sc2ccc(C(=O)N3CCCC3)cc21 | -18.3 | –
Cc1ccc(CCNC(=O)c2ccc3c(c2)N(Cc2cc(C)ccc2C)C(=O)c2ccccc2S3=O)cc1 (stereo not drawn) | -18.9 | –
O=[N+]([O-])c1ccccc1/C=N/n1c(COc2ccccc2)n[nH]c1=S | – | 50.1 µM (active)
Cc1sc2ncn(CC(=O)NCCN(C)C)c(=O)c2c1S(=O)(=O)N1CCC(C)CC1 | – | 22.4 µM (active)
NC(=O)CSc1nc2c(oc3ccccc32)c(=O)n1Cc1ccccc1 | -8 | –
O=C(COc1ccccc1F)OCc1cc(=O)n2nc(C3CCCCC3)sc2n1 | -14.3 | –
Cc1onc(C(=O)NN)c1-c1csc(COc2ccccc2)n1 | -5.43 | –
Cc1ccc(OCC(O)CN2CCN(CC(O)COc3ccc(C)cc3Cl)CC2)c(Cl)c1 (stereo not drawn) | 4.49 | –
COc1ccccc1CNC(=O)CCn1c(=O)c2ccccc2n(CC(=O)Nc2cccc(Cl)c2)c1=O | -7.17 | –
CCOc1ccc(OCC)c(NC(=O)CN(C)S(=O)(=O)c2cccc3nsnc23)c1 | – | 50.1 µM (active)
Cc1ccc(NC(=O)Cc2ccc(NC(=O)N3CCCCc4ccccc43)cc2)cc1 | -23 | –
O=C(CSc1nc2c(c(=O)[nH]1)CN(Cc1ccc(F)cc1)CC2)Nc1ccccc1Cl | -12.3 | –
Cc1cccc(C(=O)N2CCc3c([nH]c4ccccc34)C2CC(C)C)n1 (stereo not drawn) | -29.9 | –
CCOC(=O)C1CCN(S(=O)(=O)c2cc(F)ccc2OC)CC1 | -5.63 | –
CC1Cc2cc(S(=O)(=O)CCC(=O)Nc3ccc(F)c(Cl)c3)ccc2N1C(=O)C1CC1 (stereo not drawn) | -3.45 | –
O=C(O)C1CCN1C1CCCCC1 (stereo not drawn) | – | 31.6 µM (active)
COc1ccccc1Cc1nc2ccccc2nc1SCC(=O)N1CCCc2ccccc21 | -10.7 | –
Cc1ccc(-c2cn3c(n2)sc2cc(C(=O)NCc4cccs4)ccc23)c(C)c1 | 68.4 | –
COc1ccc(C2=CC(c3ccccc3Cl)n3nc(-c4ccc(Cl)cc4)nc3N2)cc1 (stereo not drawn) | -22.8 | –
COc1ccccc1C(=O)Nc1c(C(=O)Nc2ccc(C)cc2)oc2ccccc12 | -11.9 | –
